PubChem BioAssay AID488969 (Vanderbilt High Throughput Screening Facility, 2010)
Whole data set: some 110,000 compounds, median “z-score” near -0.1, cut for the highest 2% near 2. The full list was thinned out, with the highest values kept by preference. Active and inactive are the calls of the source.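 Rule for the calls: active = z-score in the third read window above 3 or below -3; inactive = the rest.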

What follows are compounds tested against Metabotropic glutamate receptor 8 (Rattus norvegicus) (UniProt P70579) (assay: rat mGluR8 modulators via GIRK flux, primary screen, cell-based, thallium flux, HTS (AID 488969)). Conditions: HEK293 rat mGluR8, GIRK (G protein-gated inwardly rectifying potassium channel) thallium flux, FluoZin2; at 10 µM; stronger effect = higher value; submaximal glutamate (EC20) added with thallium.
Chain of Metabotropic glutamate receptor 8 (Rattus norvegicus) (P70579 whole entry, looked up): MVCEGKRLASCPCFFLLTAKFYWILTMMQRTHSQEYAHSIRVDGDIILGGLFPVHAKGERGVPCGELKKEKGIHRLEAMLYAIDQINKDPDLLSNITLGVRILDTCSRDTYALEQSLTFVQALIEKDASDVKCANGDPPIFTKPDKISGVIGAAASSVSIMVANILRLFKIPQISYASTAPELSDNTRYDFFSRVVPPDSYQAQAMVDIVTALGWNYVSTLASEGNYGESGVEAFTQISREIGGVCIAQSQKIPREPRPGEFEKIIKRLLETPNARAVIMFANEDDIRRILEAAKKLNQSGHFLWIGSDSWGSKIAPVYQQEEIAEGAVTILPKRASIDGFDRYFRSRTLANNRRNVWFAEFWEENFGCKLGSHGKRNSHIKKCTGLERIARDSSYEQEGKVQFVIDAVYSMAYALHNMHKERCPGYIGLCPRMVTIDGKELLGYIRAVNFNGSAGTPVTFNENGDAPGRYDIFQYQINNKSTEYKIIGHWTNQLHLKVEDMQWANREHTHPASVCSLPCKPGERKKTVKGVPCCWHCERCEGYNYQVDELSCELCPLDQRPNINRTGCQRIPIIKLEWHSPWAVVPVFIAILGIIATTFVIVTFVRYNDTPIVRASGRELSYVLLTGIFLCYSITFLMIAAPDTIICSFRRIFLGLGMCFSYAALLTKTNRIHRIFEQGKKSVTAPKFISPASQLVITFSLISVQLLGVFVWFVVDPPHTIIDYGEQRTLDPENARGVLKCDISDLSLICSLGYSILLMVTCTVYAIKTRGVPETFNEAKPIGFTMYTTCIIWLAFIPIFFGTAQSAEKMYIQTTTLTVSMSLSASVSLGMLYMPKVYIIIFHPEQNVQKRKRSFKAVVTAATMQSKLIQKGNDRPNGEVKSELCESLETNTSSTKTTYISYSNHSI

Structure (SMILES) | z-score
COC(=O)c1c(NC(=O)CSc2nnnn2-c2ccccc2)sc2c1CCC(C)C2 (stereo not drawn) | -0.121
COc1cc(/C=N/O)cc(Br)c1OCC(=O)NCc1ccccc1 | 0.215
Cc1cccc(NC(=O)COc2ccc(Br)cc2)n1 | -0.0989
CCOC(=O)CC1=C(C(=O)OCC)C(c2cccs2)C(C#N)=C(N)O1 (stereo not drawn) | 3.6 (active)
CCCCCC(=O)Nc1c(-c2ccc(OC)cc2)c(=O)c2ccccc2n1C | 0.109
COc1ccccc1OCC(=O)Nc1oc(-c2ccccc2)c(-c2ccccc2)c1C#N | 2.87
C=CCSc1nnc(NC(=O)c2cccc(S(=O)(=O)N(C)c3ccccc3)c2)s1 | 0.542
O=C(CN1C(=O)c2ccccc2C1=O)N1CCN(c2nnc(-c3ccccc3)c3ccccc23)CC1 | 0.179
Cc1ccc(C)c(Cn2nnc3c(=O)[nH]c(C4CCCN(C(=O)C5CCCCC5)C4)nc32)c1 (stereo not drawn) | -0.651
CC(=O)Nc1ccc(SCC(=O)c2cc(C)n(CC(F)(F)F)c2C)cc1 | 0.0826
COCCn1c(C)cc(C2=NNC(=Nc3ccccc3)SC2)c1C | -0.413
S=c1[nH]nc(Cc2ccccc2)n1-c1ccccc1 | 0.938
COc1cc(NS(=O)(=O)c2cc(C)ccc2OC)c(OC)cc1Cl | 0.494
CCCn1nnnc1NC(=O)c1cc(Cl)ccc1Cl | 0.462
N#Cc1c(N2CCN(C(=O)c3ccccc3Cl)CC2)nc(-c2ccccc2)c2c1CCCC2 | -0.453
Cn1c(C(=O)NCCN2CCCCCC2)cc2c(=O)n(C)c3ccccc3c21 | 1.86
C=CCNC(=S)NNC(=O)c1ccc(OCCC)cc1 | 0.095
CCNC(=S)NNC(=O)c1csc2c1CCC(C)C2 (stereo not drawn) | 0.0328
Cc1ccc(C(=O)NNC(=S)Nc2cccc3ccccc23)s1 | 1.65
Cc1ccc(CSc2ncnc3c2cnn3-c2ccc(C)cc2)cc1 | 1.75
CCCC(=O)NC(NC(=S)Nc1c(C)n(C)n(-c2ccccc2)c1=O)C(Cl)(Cl)Cl (stereo not drawn) | -0.165
COc1ccc(-c2[nH]ncc2/C=N\NC(=O)c2ccc(C(C)(C)C)cc2)cc1OC | -0.413
COC(=O)c1ccc(/C=N/N2CCN(Cc3ccc(C)cc3C)CC2)cc1 | 2.42
O=C(NCCCc1ccccc1)Nc1ccccc1 | 0.456

Structure (SMILES) | z-score
O=c1c2ccc(Cl)cc2[nH]c(=S)n1Cc1cccnc1 | 2.08
CN(C)CCN1C(=O)c2oc3ccccc3c(=O)c2C1c1ccc(F)cc1 (stereo not drawn) | 1.86
Cc1cccc(CC2CC(=O)N(c3ncccn3)C2=O)c1 (stereo not drawn) | -0.533
CC(=O)c1cccc(NC(=S)NC(=O)c2ccccc2Cl)c1 | 1.17
CCCn1cc(SCC(=O)NCC2CCCO2)c2ccccc21 (stereo not drawn) | 0.0527
CCCn1nnnc1NCc1ccc(N2CCCC2)cc1 | -0.208
CCn1cc(CNC(=O)/C=C/c2ccc([N+](=O)[O-])cc2)c(C)n1 | -0.204
CC1CCCCC1NC(=S)Nc1ccc(SC(F)F)cc1 (stereo not drawn) | 5.08 (active)
Oc1[nH]c2c(Cl)cc(Cl)cc2c1N=NC(=S)NCC1CCCO1 (stereo not drawn) | 7.5 (active)
COc1ccccc1NC(=S)NNC(=S)Nc1ccc(OC(F)F)cc1 | -0.345
Cc1ccc(SCc2nc3ccccc3[nH]2)cc1 | -0.0609
C=CCN(CC=C)C(=S)Nc1ccccc1 | -0.0866
CCN=c1scc(-c2ccccc2)n1/N=C/c1ccccn1 | -0.0993
CN1CCN(Cc2nc3c(c(=O)[nH]c(=O)n3C)n2CCc2ccccc2)CC1 | -0.00916
S=C(NCCc1ccccc1)Nc1ccc(Cl)cc1Cl | 1.43
CCCCn1nnc(NC(=O)COc2cc(C)ccc2C(C)C)n1 | 1.04
CCCCC(=O)Nc1ccc(C(=O)Nc2nc(CC(=O)OCC)cs2)cc1 | -0.728
O=C(CNC1CCCCCC1)Nc1ccccc1N1CCCCC1 | -0.23
Fc1ccc(/C=N/n2c(-c3cccs3)n[nH]c2=S)cc1 | 4.92 (active)
COc1ccc(Nc2cc(C(=O)NCc3ccco3)c3ccccc3n2)cc1 | -0.00632
CC(C)(C)n1nc2c(c1NC(=O)c1ccccc1F)CS(=O)C2 (stereo not drawn) | -0.492
Cc1ccc(C2CC2C(=O)NNC(=S)Nc2cccc(C)c2)cc1 (stereo not drawn) | 3.29 (active)
COC(=O)C(C)Sc1nnc(-c2ccncc2)o1 (stereo not drawn) | -0.297
CCOCCCNC(=O)Cc1c(C(=O)O)[nH]c2ccc(Cl)cc12 | 0.12

Structure (SMILES) | z-score
CCCc1cc(=O)[nH]c(SCC(=O)NC(=O)OCC)n1 | -0.0127
NNC(=O)C=C1CCN(c2ncc(C(F)(F)F)cc2Cl)CC1 | 0.00385
Cc1cccc(C)c1-n1c(C)cc(/C=N/NC(=O)c2ccncc2)c1C | 0.0638
CCCN1CCC(NC(=O)Nc2ccc(OC)c(OC)c2)CC1 | 0.00828
CCn1c(O)c(N=NC2=NC(=O)CS2)c2ccccc21 | 0.217
CN(C)/C=N/C(=S)Nc1ccc(Br)cc1F | 1.46
O=C(O)c1ccc(NS(=O)(=O)c2cc(Cl)ccc2Cl)cc1 | -0.151
O=C(CN1C(=O)NC2(CCCC2)C1=O)N1CCN(C(=O)c2ccco2)CC1 | -1.15
CCc1cccc(CC)c1NC(=O)COC(=O)c1cccc(-c2ccc(OC(C)=O)cc2)c1 | -1.91
CCN(C(=O)CCN1C(=O)c2ccccc2C1=O)C1CCCCC1 | 0.156
CCOC(=O)CS(=O)(=O)c1ccc(C(F)(F)F)cn1 | -0.0154
S=c1[nH]nc(-c2ccc3ccccc3n2)n1-c1ccc2ncccc2c1 | -0.148
COC(=O)c1cc(-c2cccc(OC)c2)on1 | -1.1
COC(=O)c1cc(NC(=O)c2cc(C)oc2C)cc(C(=O)OC)c1 | 0.433
CC(C)C1Cc2c(sc3[nH]c(=S)n(Cc4ccccc4)c(=O)c23)CO1 (stereo not drawn) | 5.29 (active)
CNC(=S)N(Cc1ccc(OC)cc1)C1CC(=O)N(c2ccc(C(=O)OC)cc2)C1=O (stereo not drawn) | -0.228
COc1ccc(C(=O)NC2CCCCCC2)cc1S(=O)(=O)N1CCCc2ccccc21 | -0.00531
Cc1sc(-n2c(C)cc(/C=C3\SC(=S)NC3=O)c2C)c(C#N)c1C | 2.26
O=C(NCC(=O)N(Cc1ccccc1)C(C(=O)NC1CCCC1)c1cccnc1)c1ccco1 (stereo not drawn) | -0.0981
CCn1cc(C2=NC(C)CO2)c2ccccc21 (stereo not drawn) | -0.418
O=C(NC(=S)Nc1nc2ccccc2s1)c1cccs1 | 11.7 (active)
CC(=O)Nc1ccc(S(=O)(=O)NCC(C)NS(=O)(=O)c2ccc(NC(C)=O)cc2)cc1 (stereo not drawn) | 0.018
CCOC(=O)N1CCN(c2cc(=O)n(-c3ccc(OCC)cc3)c(=O)[nH]2)CC1 | -0.000123
CCc1ccc2c(c1)c1nnc(NN)nc1n2CC | -0.278

Structure (SMILES) | z-score
COc1ccc(C2C(C(=O)c3ccco3)=C(O)C(=O)N2CCOCCO)cc1OC (stereo not drawn) | -0.0423
Cc1cc(C)c2nc(NC(=O)c3cc(C)on3)sc2c1 | 12 (active)
CSCCNC(=O)c1ccc(C(C)(C)C)cc1 | -0.121
Cc1nc(N2CCN(C)CC2)c2c(C)c(C(=O)Nc3ccc(C)c(F)c3)sc2n1 | -0.555
C=CCNC(=O)CC(=O)N/N=C/c1ccc(F)cc1 | -0.18
O=C(NNC(=O)c1ccc2c(c1)OCO2)NC12CC3CC(CC(C3)C1)C2 | -0.287
COc1ccc(OC)c(C(=O)CSc2nc3cccnc3n2C)c1 | 0.718
CC(=O)Nc1ccccc1OCC(=O)c1ccc2c(c1)OCO2 | 2.07
CCOC1CC(C)(C)NC(=S)N1 (stereo not drawn) | -0.234
CCn1c(SCC(=O)Nc2ccc(N3CCOCC3)c(Cl)c2)nnc1-c1ccc(N)cc1 | 2.78
Cc1cc(C)c(C(=O)CSc2nnc(-c3cccnc3)n2C)c(C)c1 | 0.116
Cc1ccn2c(NC3CCCCC3)c(C(C)C)nc2c1 | 2.52
Brc1ccc(-c2csc(-c3ccncc3)n2)cc1 | 0.161
Cc1nc2ccccc2nc1OCC(=O)N1CCN(c2ccccc2)CC1 | -0.273
Cc1noc(C)c1CSCC(=O)NC1=NCCS1 | -0.333
O=C(NC(=S)Nc1ccc(N2CCOCC2)c(Cl)c1)C(c1ccccc1)c1ccccc1 | 0.604
COc1ccc(C(=O)C2CCN(C(=O)c3ccc(C)cc3)CC2)cc1 | -0.285
COc1ccc(S(=O)(=O)N(Cc2ccccc2)Cc2nc3ccccc3c(=O)[nH]2)cc1 | -0.148
Cn1nnc(NC(=O)c2ccco2)n1 | 0.813
O=C(COc1cccc(Br)c1)NN=C1c2ccccc2-c2ccccc21 | 0.184
Cc1ccc(N2C(=O)C3CC(c4ccccc4)=C4C5C=CC(C6C(=O)N(c7ccc(C)cc7)C(=O)C56)C4C3C2=O)cc1 (stereo not drawn) | -0.0459
Cc1ccsc1/C=N/n1c(COc2ccccc2)n[nH]c1=S | 0.533
CC12CCC(C(=O)N(CC(O)CN3CCCCCC3)C1=O)C2(C)C (stereo not drawn) | 0.13
CC(C)n1c(O)c(N=Nc2ccccn2)c2ccccc21 | 2.21

Structure (SMILES) | z-score
Cc1cs/c(=N\N=C\c2cccc([N+](=O)[O-])c2)n1Cc1ccco1 | 5.13 (active)
O=C(COc1ccc(OCc2ccccc2)cc1)NC1CCOC1=O (stereo not drawn) | -0.0067
CN(C1CCCCC1)S(=O)(=O)c1ccc(NC(=O)C2CCCCC2)cc1 | -0.089
COC(=O)Cc1c[nH]c2cccc(OCC(O)CN(Cc3ccccc3)C(C)C)c12 (stereo not drawn) | 0.637
COc1cc2c(cc1NC(=O)CSc1ccccc1)oc1ccccc12 | -0.258
COc1ccc(/C=C(\C#N)C(=O)Nc2cccnc2)cc1 | -0.0907
CN(C)CC(O)COc1ccc(-c2ccc(C#N)cc2)cc1 (stereo not drawn) | 2.48
CCn1c(CNC(=O)c2cccc(C)c2)nnc1SCC(=O)NC1CCCCC1C (stereo not drawn) | 0.161
CCCC1Cc2c(sc(NC(=S)NC(=O)c3ccccc3)c2C#N)CO1 (stereo not drawn) | 0.489
Cc1cccc(-c2noc(CCCC(=O)N3CCOCC3)n2)c1 | -0.139
Cc1ccccc1-c1n[nH]c(=S)o1 | 0.676
O=C(OCCN1C(=O)c2cccc3c(N4CCOCC4)ccc(c23)C1=O)c1cccc(Cl)c1 | 2.81
Cc1sc2ncnc(SCC(=O)N3CCCC3)c2c1C | 0.342
COc1ccccc1C(c1nnnn1CCc1ccccc1)N1CCCCCC1 (stereo not drawn) | 2.68
CCOC(=O)C1=C(C)N(C)C(=O)NC1c1ccc(C)s1 (stereo not drawn) | -0.0391
O=C(NC1CC1)c1ccc2c3c(cccc13)CC2 | -0.311
COC(=O)c1c(NC(=O)COC(=O)[C@@H](NS(=O)(=O)c2ccccc2)C(C)C)sc2c1CCC2 | 0.129
OC(COc1ccc(OCc2ccccc2)cc1)CN1CCCCC1 (stereo not drawn) | 2.76
Cc1cc(C(=O)CSc2n[nH]c(N)n2)c(C)n1-c1cccc(F)c1 | -1.69
Clc1ccc(/C=N/Nc2nc(Cl)nc3ccccc23)cc1 | 2.24
CCOC(=O)c1ccccc1NC(=O)Nc1ccc(OC)c(OC)c1 | 0.154
CN1CCN(Cc2cc(Cl)c3cccnc3c2OC(=O)c2cccs2)CC1 | 0.273
